SENP8 block-1: SENP8 (human) protease inhibition; Q96LD8; recombinant SENP8, Nedd8 substrate fluorescence; inhibition, % at 20 µM; hit rate 0.64% among 360,000; in the data active = inhibition mostly above about 40%, no sharp cut-off; inactive = mostly below about 27%
Target sequence (Q96LD8 whole entry, looked up): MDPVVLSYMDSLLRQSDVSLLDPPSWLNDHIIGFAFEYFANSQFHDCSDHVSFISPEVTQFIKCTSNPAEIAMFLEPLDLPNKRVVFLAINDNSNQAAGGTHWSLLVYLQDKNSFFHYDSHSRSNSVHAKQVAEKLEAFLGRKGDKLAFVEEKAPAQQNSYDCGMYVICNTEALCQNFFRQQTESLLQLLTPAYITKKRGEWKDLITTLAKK
SENP6 inh: SENP6 protease inhibition. Q9GZR1. hit rate 1.8% among 330,000. inhibition, % at 10 µM. Recombinant SENP6 catalytic domain, aminoluciferin luminescence;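 active = inhibition above about 50% at the single tested dose, limit read from the data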;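 note: plate controls were DMSO wells with enzyme for no effect and DMSO wells lacking enzyme for full effect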
TRAIL sens C8: caspase-8 TRAIL sensitization; NB7+C8 cells + TRAIL, ATPlite viability luminescence; inhibition (viability loss, TRAIL sensitization), % at 10 µM; hit rate 1% among 360,000;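 active = compounds causing at least 50% loss of cell viability in the single-dose screen, relative to plate controls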
SENP7 block: blocks the human protease SENP7; recombinant SENP7, Z-RLRGG-aminoluciferin luminescence, 40 min; Q9BQF6; inhibition, % at 5 µM; hit rate 1.5% among 330,000;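 active = inhibition above about 50% at the single test dose, limit read from the data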;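 note: plate controls were DMSO with enzyme for no effect and no enzyme buffer wells for full effect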
Target sequence (Q9BQF6 706-1050 limits assumed): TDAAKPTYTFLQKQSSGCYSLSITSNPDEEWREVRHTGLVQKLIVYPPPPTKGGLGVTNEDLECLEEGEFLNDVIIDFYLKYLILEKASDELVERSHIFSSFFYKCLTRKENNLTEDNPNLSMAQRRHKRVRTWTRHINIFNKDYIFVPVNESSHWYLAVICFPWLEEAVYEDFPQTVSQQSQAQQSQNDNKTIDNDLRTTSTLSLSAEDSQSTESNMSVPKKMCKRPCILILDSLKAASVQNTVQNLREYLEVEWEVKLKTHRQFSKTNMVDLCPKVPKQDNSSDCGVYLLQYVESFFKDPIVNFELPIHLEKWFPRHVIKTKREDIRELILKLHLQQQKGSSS
PPC-1+TRAIL kill: PPC-1 cancer cell killing with TRAIL present; hit rate 0.41% among 220,000; cell killing (% activity), % at 4 µM or 5 µM; PPC-1 cells + TRAIL, ATPLite viability luminescence; AID 1443;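 active = cell killing above 50% in the first pass at 4 µM, then a duplicate retest at 5 µM averaging 50% or more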;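 note: plate controls were cells with TRAIL plus DMSO for no effect and medium-only wells lacking cells for full effect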
SENP8 block-2: blocks the human protease SENP8; inhibition, % at 10 µM; hit rate 1.2% among 330,000; purified SENP8, Z-RLRGG-aminoluciferin cleavage, luminescence; AID 2540; Q96LD8; in the data active = inhibition above about 50%
Starred values were filed as active, the others as inactive; · = no result given. The list is not random: actives were taken first. Their share in the collection is about 3%.

SMILES	SENP8 block-1	SENP6 inh	TRAIL sens C8	SENP7 block	PPC-1+TRAIL kill	SENP8 block-2
CCN(CC)S(=O)(=O)c1ccc(N2C(=O)CC2(/C=C/c2ccccc2)C(=O)NC2CCCC2)cc1 (configuration not stated)	-1.8	-9.2	-2.9	4.2	-11.4	3.7
O=C(c1ccccc1)c1ccc(O)c(O)c1O	46.7*	·	-13.0	·	·	·
Cc1cc2c(cc1C)C(=O)C(Br)=C(N)C2=O	78.7*	·	15.9	·	·	·
CCOc1ccc2noc3c2c1C(=O)c1ccccc1-3	70.2*	78.9*	-1.1	23.6	30.9	43.2
Cn1cc(S(=O)(=O)CC(=O)N2CCCc3ccccc32)c2ccccc21	13.1	2.4	65.1*	1.8	36.7	-0.9
CC(C)CN(C(=O)COC(=O)CCSc1ccc(Cl)cc1)c1c(N)n(Cc2ccccc2)c(=O)[nH]c1=O	8.0	·	19.2	·	·	·
Cc1ccc(-c2nc(NC(=O)c3nn(C)cc3[N+](=O)[O-])sc2C)cc1	12.5	4.3	92.6*	6.3	33.8	0.5
NC(=O)Cn1nc(-c2ccccc2)nc1-c1ccccc1	12.0	-12.4	-8.0	-5.9	·	-7.0
Cc1nc2cc(-c3ccc(F)cc3)[nH]n2c(=O)c1C	-85.7	18.9	21.1	8.3	·	4.2
COc1ccc(C(CCN(Cc2ccc(OC)c(OC)c2)C(C)=O)c2ccccc2)cc1 (configuration not stated)	8.3	-7.9	4.6	1.1	-9.1	2.6
Cc1cc(/C=C2\C(=O)NN(c3ccccc3)C2=O)c(C)n1-c1ccccc1O	53.2*	7.9	2.9	33.7	28.2	19.4
COc1cc2nc(N3CCN(c4cc(C)ccc4C)CC3)nc(N)c2cc1OC	-288.5	0.3	56.8*	6.5	·	-7.4
COc1ccc(CCNC(=O)CCS(=O)(=O)c2ccc3nc(C)sc3c2)cc1OC	17.0	-0.3	-1.9	-9.8	·	3.6
CC(C)(C)c1csc(NC(=O)Nc2ccccc2)n1	7.2	-1.1	54.4*	-6.1	24.7	5.0
O=[N+]([O-])c1ccccc1NCCOc1ccccc1	16.4	82.3*	9.1	73.3*	10.3	59.9*
O=C(O)CSCC(=O)Nc1ccc(Cl)cc1C(F)(F)F	7.0	2.7	3.5	10.1	13.5	6.8
Cn1cccc1/C=N\NC(=O)Cc1ccc(Br)c2ccccc12	15.8	-7.8	31.4	-1.0	·	-2.5
Oc1cc(NCc2ccc(F)cc2)cc2cccnc12	-23.7	22.9	54.2*	3.5	·	10.4
CC(/C=N/N1CCN(c2ccccn2)CC1)=C\c1ccccc1	2.0	58.9*	-0.6	62.9*	-9.9	31.1
O=C(/C=C/c1ccco1)NCC1COc2ccccc2O1 (configuration not stated)	-3.6	3.7	3.2	-5.5	36.1	2.2
CCCOc1ccc(/C=N/NC(=O)C(=O)Nc2ccccn2)cc1	-21.5	15.6	-1.3	6.6	1.7	-1.8
Cc1[nH]n(-c2ccccc2)c(=O)c1N=Nc1ccccc1O	40.2*	15.5	56.8*	-9.1	46.0	-6.3
O=C(Nc1ccc(Cl)c(Cl)c1)Nc1nccs1	29.3	64.7*	9.5	25.9	5.2	35.7
CC(C)Cn1c(N)c(/C=N/NC(=O)c2ccc(Cl)cc2)c(=O)n(C)c1=O	-303.2	-10.5	-4.6	1.9	·	1.4
O=C(O)c1ccc(N/N=C/c2cccc3cccnc23)cc1	-86.2	54.2*	6.5	31.2	2.3	30.1
SMILES	SENP8 block-1	SENP6 inh	TRAIL sens C8	SENP7 block	PPC-1+TRAIL kill	SENP8 block-2
Cc1ccc(C2CC2c2n[nH]c(=S)n2-c2ccc(Cl)cc2)cc1 (configuration not stated)	16.9	2.7	71.9*	-8.1	-6.1	-11.4
Cc1cccc(NNC(N)=S)c1C	22.8	0.8	0.8	2.3	9.3	11.6
CNC(=S)N(CCCO)Cc1cc2cc3c(cc2[nH]c1=O)OCO3	-301.0	16.0	4.3	-0.7	·	1.5
CCC(=O)OCC(=O)N=c1sccn1Cc1ccc(C)cc1	10.4	0.0	4.4	4.3	·	1.8
O=[N+]([O-])c1cc(/C=N/N/C(=N/c2ccccn2)c2ccccn2)ccc1O	47.3*	15.4	4.7	-2.4	11.3	1.1
Cn1c(=S)[nH]c2sc3c(c2c1=O)CCC(C(C)(C)C)C3 (configuration not stated)	8.5	-5.5	52.6*	-0.9	·	-13.7
Cc1cc(N/N=C/c2ccc(O)cc2O)nc(-c2ccccc2O)n1	-225.4	·	77.4*	·	34.0	·
CCc1nnc(NC(=O)CCC(=O)NC2CCCCCCC2)s1	15.2	7.7	-1.8	9.3	·	5.4
O=C(Nc1ccc2c(c1)OCO2)c1n[nH]c(=O)c2ccccc12	19.9	66.7*	1.5	62.0*	29.4	37.5
COc1cc(/C=C2/C(=O)N(c3ccc([N+](=O)[O-])cc3)N=C2N2CCOCC2)ccc1O	63.9*	42.3	5.3	21.2	9.7	-1.0
O=C1CCC(=O)N1c1ccc(NC2CCN(Cc3ccccc3)CC2)c([N+](=O)[O-])c1	36.9	-8.5	-8.4	9.3	1.9	0.1
Cc1ccc2nc(-c3ccc(NC(=O)CSc4nccc(=O)[nH]4)cc3)sc2c1	-362.1	81.2*	46.7	69.3*	28.1	8.5
O=C(Nc1ccc(Oc2c(F)c(F)c(F)c(F)c2F)cc1)OC1CCN2Cc3ccccc3N=C12 (configuration not stated)	20.5	-4.1	69.2*	-8.1	-16.6	-13.1
CCc1cc(C(=O)N(C)CC(=O)Nc2c(Cl)cccc2Cl)sc1C	5.8	-1.9	12.0	-4.3	·	-5.9
CC(=O)Nc1ccc(NC(=O)C(C)OC(=O)c2ccccc2NS(=O)(=O)c2cccs2)cc1 (configuration not stated)	-20.4	0.4	-12.2	4.9	-22.2	-4.2
CN(C)C(=O)N1CCN(c2nc(-c3ccccc3)cs2)CC1	19.5	-16.2	58.3*	3.9	·	-0.2
COc1cccc(-n2c(O)c(C=NCc3ccccn3)c3ccccc3c2=O)c1	12.7	-10.0	-1.2	2.0	9.0	-7.6
O=c1c(Br)ccc(Br)cc1Br	12.8	·	93.1*	·	·	·
Cc1cc(NC(=O)CSc2nnc(-c3ccc4c(c3)OCCO4)o2)no1	7.2	-12.0	48.9*	-1.2	45.3	-2.0
CCN(CC)c1ccc(/C=N/Nc2nc(C)cc(=O)[nH]2)c(O)c1	-407.7	3.5	49.4	-0.7	57.7*	0.4
O=C(NCc1csc(-c2cccs2)n1)c1ccccc1	-137.3	-13.8	-11.2	3.1	11.8	-8.5
O=C(COC(=O)c1cc(Cl)ccc1O)NNC(=O)c1ccccc1F	-173.6	-31.1	-22.0	-3.6	·	-16.9
CNC[C@H](Cc1ccccc1)NC[C@@H](Cc1cccc2ccccc12)NCCc1ccc(C)cc1	24.2	-23.6	95.0*	-1.5	·	-18.6
COn1c(SCc2ccccc2)nc2ccccc2c1=O	4.8	-5.8	68.9*	-5.6	14.1	-13.3
